Screening results: PubChem, National Center for Advancing Translational Sciences (NCATS)
KCNH2 3.1 inh: qHTS for Inhibitors of KCHN2 3.1: Mutant qHTS. U2OS KCNH2 3.1, thallium flux FluxOr; active compounds read low. activity change, % (tested at about 1.8 µM). 340,000 compounds, 0.95% hits. AID 720553, 2013;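 active = maximum activity change below -70%; inconclusive = maximum activity change from -70% to -50%; inactive = maximum activity change above -50%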;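 also: thallium influx rate constant from kinetic fluorescence after stimulation buffer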
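Thallium flux via FluxOr fluorescence (Red40 quencher, 45 min loading) in U2OS cells virally expressing the KCNH2 3.1 isoform (1.77 x 10^8 /mL virus, overnight at 37 C). Rate constants from 2-min kinetic reads post-stimulation, normalised to positive and negative controls.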
RXFP1 agonist: qHTS Assay for Agonists of the Relaxin Receptor RXFP1 | Relaxin receptor 1 (Homo sapiens), Q9HBX9 | HEK293T-RXFP1 cAMP TR-FRET, 30 min; response scale: percent of porcine relaxin response, buffer zero | Potency, µM (top dose mostly 57.5 µM), usual class: activators | 370,000 compounds, 0.3% hits | AID 2676, 2010; active = well fitted activation curve with a large enough effect; inconclusive = small, poorly fitted or top-dose-only effect; also: nearly all actives have a fitted effect of over 60% in size
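cAMP rise read by TR-FRET after 30 min, 37C compound exposure (up to 58 uM) in RXFP1-transfected HEK293 cells with Ro 20174 present. EC50 from Hill-equation fits, with 29 nM porcine relaxin as 100% and buffer as basal.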
RXFP1 antag: qHTS Assay for Antagonists of the Relaxin Receptor RXFP1 | Relaxin receptor 1 (Homo sapiens), Q9HBX9 | HEK293-RXFP1, relaxin-stimulated cAMP HTRF, 30 min; active compounds read low | activity change, negative = inhibition, % at 57.5 µM | 350,000 compounds, 0.59% hits;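 active = activity change of -60% or lower, but not beyond a set lower limit; inconclusive = change between -60% and -40%, or beyond the set limit; inactive = change above -40%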
Akt phos inh: HTS Assay for Inhibitors of Akt Phophorylation: Primary Screen | Neuro2A IGF-stimulated pAkt S473 HTRF, 20 min; active compounds read low | activity change, % for hits at 50 µM | 360,000 compounds, 0.32% hits; in the data active = activity change below about -80%; inconclusive = mostly about -51% to -80%
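Neuro2A cells (4,500/well, DMEM with 0.5% FBS) were treated with compound at a single 50 µM final concentration, stimulated with 6 nM IGF for 20 min at 37 °C, and lysed. Phospho-Akt Ser473 was read by HTRF as 665/615 ratio ×10^4.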
hERG WT inh: qHTS for Inhibitors of KCHN2 3.1: Wildtype qHTS; 340,000 compounds, 0.37% hits; U2OS, BacMam KCNH2, thallium flux FluxOr; active compounds read low; Voltage-gated inwardly rectifying potassium channel KCNH2 (Homo sapiens), Q12809; activity change, % at 1.84 µM; AID 720551, 2013;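 active = maximum activity change below -70%; inconclusive = maximum activity change between -70% and -50%; inactive = maximum activity change above -50%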
Target sequence (Q12809 whole entry, looked up): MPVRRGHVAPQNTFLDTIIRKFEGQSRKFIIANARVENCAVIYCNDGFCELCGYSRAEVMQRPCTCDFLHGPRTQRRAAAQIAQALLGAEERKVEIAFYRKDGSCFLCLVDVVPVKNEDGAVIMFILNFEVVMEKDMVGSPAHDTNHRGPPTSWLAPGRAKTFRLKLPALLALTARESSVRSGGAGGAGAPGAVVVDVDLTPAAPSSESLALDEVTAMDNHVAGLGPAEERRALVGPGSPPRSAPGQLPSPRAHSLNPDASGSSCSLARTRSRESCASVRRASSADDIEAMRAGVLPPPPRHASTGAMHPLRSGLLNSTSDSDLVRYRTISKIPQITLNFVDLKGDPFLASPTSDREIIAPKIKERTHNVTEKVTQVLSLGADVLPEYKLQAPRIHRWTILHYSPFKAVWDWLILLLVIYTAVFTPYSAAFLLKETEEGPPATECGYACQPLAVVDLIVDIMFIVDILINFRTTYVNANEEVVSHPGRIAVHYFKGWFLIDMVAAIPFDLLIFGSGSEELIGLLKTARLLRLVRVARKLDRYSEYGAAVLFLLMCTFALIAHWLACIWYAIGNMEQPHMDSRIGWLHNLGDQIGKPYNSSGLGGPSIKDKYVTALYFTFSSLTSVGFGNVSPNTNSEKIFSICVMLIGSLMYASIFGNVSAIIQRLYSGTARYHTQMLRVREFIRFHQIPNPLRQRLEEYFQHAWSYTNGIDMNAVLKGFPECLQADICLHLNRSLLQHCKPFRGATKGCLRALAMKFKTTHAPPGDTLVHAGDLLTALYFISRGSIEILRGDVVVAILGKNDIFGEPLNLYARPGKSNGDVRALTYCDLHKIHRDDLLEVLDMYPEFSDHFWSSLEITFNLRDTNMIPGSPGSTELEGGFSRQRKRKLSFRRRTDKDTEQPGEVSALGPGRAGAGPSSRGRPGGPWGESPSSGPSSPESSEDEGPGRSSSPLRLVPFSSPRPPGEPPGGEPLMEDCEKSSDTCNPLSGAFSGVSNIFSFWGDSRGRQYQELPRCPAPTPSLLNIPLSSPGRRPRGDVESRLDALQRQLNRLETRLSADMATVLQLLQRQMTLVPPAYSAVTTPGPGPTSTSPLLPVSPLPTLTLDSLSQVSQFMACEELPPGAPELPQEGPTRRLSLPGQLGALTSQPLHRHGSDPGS
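U2OS cells were transduced with wild-type KCNH2 virus (2.03 x 10^8 / mL) for 4 h at room temperature, then cultured overnight at 37 C. Thallium flux was read with FluxOr dye. Rate constants were normalized to DMSO controls.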
Each line names hits and unclear results; the compound was inactive in the other large screens. Most compounds without a hit are left out; they make up all but 1.7% or so of the library.

CCOc1cc(CNc2ccc(N(C)C)cc2)cc(Br)c1OCC(=O)NC(C)(C)C	RXFP1 antag -109
O=C(O)c1cc([N+](=O)[O-])c(Sc2nc3ccccc3[nH]2)c([N+](=O)[O-])c1	none
O=C(COc1ccccc1Cl)NNC(=O)Cn1[nH]c(=O)c2ccccc2c1=O	none
CCCCOCCCNC(=O)N[C@H](C(=O)O)C(C)CC (stereo partly drawn)	none
CCN(CC)c1ccc(NC(=O)c2cccn2-c2nnc(N3CCCCC3)s2)c(C)c1	RXFP1 antag -60.3 (no result: KCNH2 3.1 inh, Akt phos inh, hERG WT inh)
O=C(CN1C(=O)c2ccccc2S1(=O)=O)N1CCN(c2ccccc2F)CC1	none
C=CCC[C@H](Cc1ccc(F)cc1)C(=O)OC[C@@H](NC(=O)[C@@H](CC=C)CC(=O)N[C@@H](CO)Cc1ccccc1)C(C)(C)C	hERG WT inh -100 (no result: RXFP1 agonist, RXFP1 antag)
CCOC(=O)c1[nH]c(C)c(C)c1C	none
CC(=O)c1cc2c(cc1NC(=O)c1ccc(Cl)cc1)OCCO2	none
COc1ccc(C(=O)c2cn(Cc3cccc(C)c3)c3cc4c(cc3c2=O)OCCO4)cc1OC	RXFP1 antag -81.5 (no result: KCNH2 3.1 inh, Akt phos inh, hERG WT inh)
C[C@H](O)[C@@H]1C(=O)N2CCc3c([nH]c4ccccc34)[C@@H]2C[C@@H]1N(C)C(=O)NC1CCCCC1	hERG WT inh -114.4 (no result: RXFP1 agonist)
Cc1ccc([N+](=O)[O-])cc1NC(=O)CCCOc1ccccc1	KCNH2 3.1 inh -109.6
Cc1cccc2c1NC(=O)/C2=C\C(=O)c1cccs1	RXFP1 antag -91.7
NC(=O)c1ccccc1NC(=O)CN1CCN(Cc2ccccc2)CC1	KCNH2 3.1 inh -76.7
CN(Cc1ccccc1)C(=O)c1cccc(N2C(=O)C3CC=CCC3C2=O)c1 (stereo not drawn)	none
O=C1Nc2ccccc2/C1=C\C(=O)c1ccccc1	RXFP1 antag inconclusive
CSc1ccc(-c2nc(CN3CCCCC3c3cccnc3)c(C)o2)cc1 (stereo not drawn)	none
CCOc1ccc(C(=O)Nc2ccc(-c3nc4ccccc4[nH]3)cc2)cc1[N+](=O)[O-]	KCNH2 3.1 inh -71
Cc1ccc(C(=O)N/C(=C\c2ccccc2)C(=O)NCCN2CCOCC2)cc1	none
Cc1ccccc1NC1=NS(=O)(=O)c2ccccc21	hERG WT inh -285.0
Cc1cccc(OCCSc2nc(-c3cccs3)nc3cc(=O)[nH]n23)c1	none (no result: KCNH2 3.1 inh, Akt phos inh, hERG WT inh)
Cc1sc(NC(=O)c2cccc([N+](=O)[O-])c2)c(C(N)=O)c1-c1ccc(C(C)(C)C)cc1	none
C/C(=N\NC(=O)c1c(C)nc2ccccn12)c1ccc(N2CCOCC2)cc1	RXFP1 agonist 14.1µM
CCC(Cc1ccccc1)NC(=O)Cn1ncc2ccsc2c1=O (stereo not drawn)	KCNH2 3.1 inh -110.0
Cc1ccc(N2CCN(CC(O)COc3ccc([N+](=O)[O-])cc3)CC2)cc1 (stereo not drawn)	KCNH2 3.1 inh -88.6, hERG WT inh -88.0
Cc1ccc(NC(=O)C2CCN(S(=O)(=O)c3c(C)noc3/C=C/N(C)C)CC2)cc1	RXFP1 antag -112.4
CC(C)c1ccc(CN2CCC(n3nccc3NC(=O)C3CCCC3)CC2)cc1	KCNH2 3.1 inh -72.2 (no result: RXFP1 agonist)
OC1CCCN(CC(O)COc2ccc(-c3ccccc3)cc2)C1 (stereo not drawn)	KCNH2 3.1 inh -72.2
Cc1cccc(Cn2c(SCCN3CCCCC3)nc3c2c(=O)[nH]c(=O)n3C)c1	KCNH2 3.1 inh -81.0
CCc1ccc(OCC(=O)NC2CC(C)(C)NC(C)(C)C2)cc1	none
CC1=NN(c2ccccc2)C(=O)C1N=Nc1ccc(C)cc1 (stereo not drawn)	none (no result: KCNH2 3.1 inh, RXFP1 antag, Akt phos inh, hERG WT inh)
CCc1ccc2c(c1)/C(=C/C(=O)c1cccs1)C(=O)N2	RXFP1 antag -91.6
O=[N+]([O-])c1ccc(CN2CCN(c3ccc4ccccc4n3)CC2)cc1	KCNH2 3.1 inh -99.3, hERG WT inh inconclusive
CCC(c1nnc(SCCNCCO)n1CCN1CCOCC1)N(C)C (stereo not drawn)	KCNH2 3.1 inh -177
O=S(=O)(c1cccc(Cl)c1)c1nnn2c1nc(NC1CCCCCC1)c1sccc12	RXFP1 agonist inconclusive (no result: KCNH2 3.1 inh, Akt phos inh, hERG WT inh)
Cc1cc(C)nc(NC(=NCCc2c[nH]c3ccccc23)NC(=O)C(C)(C)C)n1	KCNH2 3.1 inh -88.0
Cc1cccc(N2CCN(C(=O)c3cccn3-c3nnc(N4CCCCC4)s3)CC2)c1C	RXFP1 antag -68.1 (no result: KCNH2 3.1 inh, Akt phos inh, hERG WT inh)
